Data as given in the supplement of paper PMC7156485.
± gives the standard deviation of the averaged measurements.

Experiments:
Details in all cases: concentration: 10 µM; 24 h
HCC1569 [1] = assay: cell number relative to DMSO (% of DMSO); higher = more cells (less growth inhibition / toxicity)
Procedure, shortened: (§1)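 HCC1569 and TDF cells were seeded at 800 per well in 384-well plates in RPMI with 10% FBS and treated with compounds at 10 µM for 24 h at 37 °C, in triplicate. After fixation in 3.7% formaldehyde, cells were stained with a rabbit anti-H1.0 antibody, an AlexaFluor 647 secondary and DAPI, and six fields per well were imaged at ×10. H1.0 nuclear intensity or cell number is given as percent of the plate control, using the median of replicates, with HCC1569 values smoothed for positional effects.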

TDF [2] = assay: as above
Procedure, shortened: as §1

TDF [3] = assay: H1.0 immunofluorescence intensity relative to DMSO (% of DMSO); higher = stronger H1.0 induction, active = 120 or more
Procedure, shortened: as §1

HCC1569 [4] = assay: H1.0 immunofluorescence intensity relative to DMSO (% of DMSO); higher = stronger H1.0 induction, active = 140 or more
Procedure, shortened: as §1
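Throughout, for H1.0 immunofluorescence intensity relative to DMSO: TDF is a line of transformed human dermal fibroblasts of mesenchymal origin.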
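Throughout, for cell number relative to DMSO: TDF denotes transformed human dermal fibroblasts of mesenchymal origin.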

| Structure (SMILES) | cell number (HCC1569 [1]) | cell number (TDF [2]) | H1.0 immunofluorescence intensity (TDF [3]) | H1.0 immunofluorescence intensity (HCC1569 [4]) |
| --- | --- | --- | --- | --- |
| CNCCCC12CCC(c3ccccc31)c1ccccc12.Cl [Maprotiline.HCl] | 100 | 90.4 | 94.5 (inactive) | 119 (inactive) |
| COc1cc2ccccc2cc1C(=O)OC(C)C(=O)NCc1ccc(F)cc1 (configuration not stated) [IP3K Inhibitor] | 102 | 107 | 98.7 (inactive) | 115 (inactive) |
| CN(C)[C@@H](CCOc1cccc2ccccc12)c1ccccc1.Cl | 90.3 | 92.4 | 104 (inactive) | 142 (active) |
| COC(=O)c1c(-c2cc(OC)c(OC)c(OC)c2)c2ccc(OCc3ccccn3)cc2c(=O)n1-c1ccc(N)cc1.O=S(=O)(O)O | 100 | 113 | 95.1 (inactive) | 102 (inactive) |
| Clc1ccc2c(c1)C(N1CCNCC1)=Nc1ccccc1O2 [Amoxapine] | 99.54 ± 0.74 | 99.9 ± 2.6 | 99.7 (inactive) | 108 (inactive) |
| CC(C)CC(NC(=O)C(O)C(N)Cc1ccccc1)C(=O)O.Cl (configuration not stated) [Epibestatin hydrochloride] | 105 | 96.3 | 91.8 (inactive) | 100 (inactive) |
| Cn1cnc2c(NC3CCCC3)ncnc21 [N6-Cyclopentyl-9-methyladenine] | 76.8 | 98.1 | 97.3 (inactive) | 159 (active) |
| CCCCCOc1ccccc1C(O)CC#CCCCC(=O)OC (configuration not stated) | 103 | 106 | 93 (inactive) | 89.2 (inactive) |
| NC/C=C\C(=O)O [cis-4-Aminocrotonic acid] | 105 | 100 | 98.3 (inactive) | 88.1 (inactive) |
| CCCCCC(=O)C=CC1C(O)CC(=O)C1CC=CCCCC(=O)O (configuration not stated) [15-keto-prostaglandin E2] | 100 | 108 | 89.3 (inactive) | 90.9 (inactive) |
| CCCCCCCCCC(=O)OCC(CO)OC(=O)CCCCCCCCC (configuration not stated) [1,2-Didecanoyl-glycerol (10:0)] | 102 | 98.8 | 98.3 (inactive) | 101 (inactive) |
| CN1CCc2cccc3c2C1Cc1ccc(O)c(O)c1-3.Cl [(R)-(-)-Apomorphine.HCl] | 98.4 | 98.9 | 89.1 (inactive) | 103 (inactive) |
| COC(C(=O)C(O)C(C)O)C1Cc2cc3cc(OC4CC(OC5CC(O)C(O)C(C)O5)C(O)C(C)O4)c(C)c(O)c3c(O)c2C(=O)C1OC1CC(OC2CC(OC3CC(C)(O)C(O)C(C)O3)C(O)C(C)O2)C(O)C(C)O1 (configuration not stated) [Mithramycin A] | 68.7 | 29.9 | 109 (inactive) | 112 (inactive) |
| CCCCCCCCC=CCCCCCCCC(N)=O [9,10-Octadecenoamide] | 98.5 | 103 | 94.7 (inactive) | 102 (inactive) |
| O=C1C(=Cc2ccc(O)c(O)c2)Oc2cc(O)ccc21 [Sulfuretine] | 98 | 102 | 93.3 (inactive) | 99.9 (inactive) |
| CC(C=CC1=C(C)CCCC1(C)C)=CC=CC(C)=CC(=O)Nc1ccc(O)cc1 [Retinoic acid p-hydroxyanilide] | 42.9 | 85.3 | 100 (inactive) | 185 (active) |
| COc1cc2ncnc(Nc3ccc(F)c(Cl)c3)c2cc1OCCCN1CCOCC1 [Gefitinib] | 82 ± 11 | 102 ± 10 | 98.9 (inactive) | 123 (inactive) |
| C=C1C(=CC=C2CCCC3(C)C2CCC3C(C)C=CC(O)C2CC2)CC(O)CC1O (configuration not stated) [Calcipotriene] | 97.8 | 109 | 91.9 (inactive) | 115 (inactive) |
| Cc1cccc(-c2[nH]ncc2-c2ccc3ncccc3n2)n1 | 96.6 | 95.3 | 94.9 (inactive) | 92.8 (inactive) |
| CCCC(=O)NCCc1c2n(c3ccc(OC)cc13)Cc1ccccc1-2 | 92.4 | 99.3 | 97.1 (inactive) | 108 (inactive) |
| CC1C(=O)OC2CC34C5CC(C(C)(C)C)C36C(OC(=O)C6O)OC4(C(=O)O5)C21O (configuration not stated) [Ginkgolide A] | 99.6 ± 1.2 | 99 ± 3 | 92.3 (inactive) | 95.8 (inactive) |
| COc1cc(C(C)=O)cc(-c2cc(C(C)=O)cc(OC)c2O)c1O | 100 | 110 | 93.8 (inactive) | 100 (inactive) |
| CN(C)CCCOc1nn(Cc2ccccc2)c2ccccc12 [Benzydamine] | 100 | 83.7 | 104 (inactive) | 103 (inactive) |
